# Assay results as given in the supplement of paper PMC3545927.
# The list shows a part of the results. No count for the full screen is at hand.
# B1: HC1189 (peptide)
# chain: CASGTFPINAAGNASASA
# B2: HC812 (peptide)
# chain: CAGGCSGGAYAGNASASA
# B3: HC1472 (peptide)
# chain: CAFLVQAWKSAGNASASA
# B4: HC1545 (peptide)
# chain: CAPPGDPPQPAGNASASA
# B5: HC1117 (peptide)
# chain: CAVQWMNRLIAGNASASA
# B6: HC457 (peptide)
# chain: CATYSRCGSGAGNASASA
# B7: HC270 (peptide)
# chain: CAAILHTPGCAGNASASA
# B8: FS-2993 (peptide)
# chain: CARLLRSLTHAGNASASA
# B9: FS-3019 (peptide)
# chain: CARPPRGFQPAGNASASA
# B10: FS-1712 (peptide)
# chain: CARGPRSSSAAGNASASA
# B11: FS-2278 (peptide)
# chain: CARLLRDADDAGNASASA
# B12: FS-2935 (peptide)
# chain: CARGPRSYPHAGNASASA
# B13: FS-1894 (peptide)
# chain: CARGPRSATHAGNASASA
# B14: FS-2438 (peptide)
# chain: CARPPREEGKAGNASASA
# B15: FS-2580 (peptide)
# chain: CARPPRSTCQAGNASASA
# B16: FS-2044 (peptide)
# chain: CARLRRLLWIAGNASASA
# B17: HC853 (peptide)
# chain: CAIKGGRHLIAGNASASA
# B18: HC2296 (peptide)
# chain: CADGEVVTSTAGNASASA
# B19: HC929 (peptide)
# chain: CAVRLRAYMNAGNASASA
# B20: HC785 (peptide)
# chain: CAYKVLVLNPAGNASASA
# B21: FS-2303 (peptide)
# chain: CARSGRDSGYAGNASASA
# B22: FS-2087 (peptide)
# chain: CARSKRDPDLAGNASASA
# B23: FS-2307 (peptide)
# chain: CARSKRRWAPAGNASASA
# B24: FS-2381 (peptide)
# chain: CARSKRYVHLAGNASASA
# B25: FS-3169 (peptide)
# chain: CARSKRDSTYAGNASASA
# B26: FS-3082 (peptide)
# chain: CARSKKPKGLAGNASASA
# B27: FS-2810 (peptide)
# chain: CARSKRDEKLAGNASASA
# B28: FS-1928 (peptide)
# chain: CARSKRDYTPAGNASASA
# B29: FS-2606 (peptide)
# chain: CARSKRPSTDAGNASASA
# B30: HC1026 (peptide)
# chain: CAKALGLLQTAGNASASA
# B31: HC1020 (peptide)
# chain: CAEQGMMLAEAGNASASA
# B32: HC619 (peptide)
# chain: CAGLLRFCALAGNASASA
# B33: FS-2384 (peptide)
# chain: CARTKRNAKIAGNASASA
# B34: FS-2731 (peptide)
# chain: CARNQRDAWIAGNASASA
# B35: FS-1708 (peptide)
# chain: CARGARLVSEAGNASASA
# B36: FS-3106 (peptide)
# chain: CARTKRFVSEAGNASASA
# B37: FS-2826 (peptide)
# chain: CARTKRFLSYAGNASASA
# B38: FS-2031 (peptide)
# chain: CARIPREVSEAGNASASA
# B39: FS-2060 (peptide)
# chain: CARPWKSVSEAGNASASA
# B40: FS-2612 (peptide)
# chain: CARTKRKPSIAGNASASA
# B41: HC2045 (peptide)
# chain: CAVVCCSLSYAGNASASA
# B42: HC870 (peptide)
# chain: CARGLDVSVIAGNASASA
# B43: HC912 (peptide)
# chain: CAAPGERPSGAGNASASA
# Biological target: furin, P09958
# Experiment: furin cleavage Z-score vs untreated control; higher = more cleavage, active = 3.5 or more, inactive = 1 or less, 8 variable residues between constant flanks
# Description: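 Multiplexed peptide-cDNA fusion cleavage assay. 8-mer variable peptides flanked by constant Cys-Ala (N-term) and Ala-Gly-Asn-Ala-Ser-Ala-Ser-Ala (C-term) and conjugated to a cDNA oligonucleotide were bead-immobilised via the N-terminus. They were treated with purified furin at a 1:10 enzyme:substrate ratio in 50 mM HEPES pH 7.5, 1 mM CaCl2, 100 mM NaCl for 7.5, 15 or 30 min. Released cDNA was counted by next-generation sequencing, and log counts versus no-furin controls were lowess-adjusted and converted to robust Z-scores.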
# Chain of furin, P09958 (P09958 whole entry): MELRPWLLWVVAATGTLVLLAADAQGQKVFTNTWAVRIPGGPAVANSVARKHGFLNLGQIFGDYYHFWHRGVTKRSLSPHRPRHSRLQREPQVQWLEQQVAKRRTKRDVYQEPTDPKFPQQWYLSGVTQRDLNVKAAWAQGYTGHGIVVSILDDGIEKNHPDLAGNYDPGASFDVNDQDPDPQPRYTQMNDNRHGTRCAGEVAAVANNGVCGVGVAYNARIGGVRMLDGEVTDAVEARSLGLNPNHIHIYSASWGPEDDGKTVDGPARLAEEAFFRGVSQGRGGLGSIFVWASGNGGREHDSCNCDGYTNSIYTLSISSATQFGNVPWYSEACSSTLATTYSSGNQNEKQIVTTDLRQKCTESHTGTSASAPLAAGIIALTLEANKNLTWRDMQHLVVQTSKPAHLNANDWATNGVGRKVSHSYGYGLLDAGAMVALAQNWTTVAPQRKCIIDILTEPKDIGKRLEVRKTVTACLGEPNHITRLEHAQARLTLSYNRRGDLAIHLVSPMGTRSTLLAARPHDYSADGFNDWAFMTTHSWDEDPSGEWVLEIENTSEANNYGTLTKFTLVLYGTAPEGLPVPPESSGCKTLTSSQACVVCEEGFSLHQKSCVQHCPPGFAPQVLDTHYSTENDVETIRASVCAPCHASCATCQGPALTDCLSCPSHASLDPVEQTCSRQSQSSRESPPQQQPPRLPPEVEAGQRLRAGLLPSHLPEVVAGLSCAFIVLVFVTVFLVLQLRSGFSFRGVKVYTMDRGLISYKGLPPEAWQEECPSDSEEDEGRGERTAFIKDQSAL
Sequence,furin cleavage Z-score (7.5 min),furin cleavage Z-score (15 min),furin cleavage Z-score (30 min)
B1,-0.56 (inactive),-1.29 (inactive),-0.783 (inactive)
B2,0.0451 (inactive),-0.928 (inactive),-1.91 (inactive)
B3,-0.545 (inactive),-1.14 (inactive),0.129 (inactive)
B4,0.491 (inactive),-1.28 (inactive),-0.552 (inactive)
B5,-0.371 (inactive),-0.656 (inactive),-0.702 (inactive)
B6,-0.645 (inactive),-0.493 (inactive),0.00889 (inactive)
B7,0.368 (inactive),1.18,-0.0199 (inactive)
B8,1.05,3.14,4.05 (active)
B9,-1.18 (inactive),-0.836 (inactive),-0.248 (inactive)
B10,-0.135 (inactive),-0.114 (inactive),-1.14 (inactive)
B11,-0.832 (inactive),-0.574 (inactive),-0.464 (inactive)
B12,-0.268 (inactive),1.01,0.916 (inactive)
B13,3.56 (active),2.79,2.67
B14,-0.719 (inactive),-0.617 (inactive),-0.558 (inactive)
B15,2.35,3.89 (active),3.84 (active)
B16,-1.02 (inactive),-0.859 (inactive),0.923 (inactive)
B17,-0.712 (inactive),-0.368 (inactive),0.443 (inactive)
B18,0.392 (inactive),0.826 (inactive),-0.278 (inactive)
B19,0.615 (inactive),-1.18 (inactive),1.3
B20,1.85,-0.276 (inactive),-1.39 (inactive)
B21,-0.464 (inactive),-0.846 (inactive),-1.58 (inactive)
B22,-0.408 (inactive),0.763 (inactive),0.503 (inactive)

Sequence,furin cleavage Z-score (7.5 min),furin cleavage Z-score (15 min),furin cleavage Z-score (30 min)
B23,0.891 (inactive),0.79 (inactive),2.12
B24,2.83,5.52 (active),7.4 (active)
B25,6.51 (active),7.64 (active),7.09 (active)
B26,0.217 (inactive),-0.722 (inactive),-1.55 (inactive)
B27,3.32,5.67 (active),5.15 (active)
B28,6.07 (active),5.96 (active),6.83 (active)
B29,-0.273 (inactive),0.303 (inactive),0.307 (inactive)
B30,-0.0968 (inactive),0.32 (inactive),-1.95 (inactive)
B31,0.411 (inactive),0.355 (inactive),-0.0666 (inactive)
B32,-0.221 (inactive),-0.963 (inactive),0.576 (inactive)
B33,8.15 (active),8.32 (active),7.88 (active)
B34,-0.28 (inactive),-0.224 (inactive),-0.1 (inactive)
B35,0.305 (inactive),-0.752 (inactive),0.671 (inactive)
B36,7.52 (active),9.36 (active),7.54 (active)
B37,4.24 (active),5.3 (active),6.61 (active)
B38,7.41 (active),8.89 (active),7.69 (active)
B39,-0.467 (inactive),0.327 (inactive),1.73
B40,0.358 (inactive),-0.0194 (inactive),0.82 (inactive)
B41,0.285 (inactive),2.15,0.578 (inactive)
B42,1.35,-0.274 (inactive),-0.641 (inactive)
B43,-0.474 (inactive),0.136 (inactive),-0.967 (inactive)
